The supplement of paper PMC11001985

compound: C#CCNC(=O)CCSSCCC(=O)NCCc1ccc(C=O)c(C=O)c1; test: lysine labeling ratio R10:1 (500 µM / 50 µM probe), SILAC-ABPP in living cells; higher = lower intrinsic lysine reactivity toward the probe, active = 2 or less; settings: HeLa; probe concentrations 500 vs 50 µM
Outline: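 Forward and reverse SILAC label swaps were used with living light and heavy HeLa cells in PBS at room temperature, which were given an alkyne-tagged, disulfide-linked lysine probe at 50 µM or 500 µM. R is the per-lysine filtered median high-probe/low-probe MS1 peptide ratio, with the median then taken across both swap directions. Values are limited to 20.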

Sequence of UniProt P07996 (P07996 whole entry, looked up): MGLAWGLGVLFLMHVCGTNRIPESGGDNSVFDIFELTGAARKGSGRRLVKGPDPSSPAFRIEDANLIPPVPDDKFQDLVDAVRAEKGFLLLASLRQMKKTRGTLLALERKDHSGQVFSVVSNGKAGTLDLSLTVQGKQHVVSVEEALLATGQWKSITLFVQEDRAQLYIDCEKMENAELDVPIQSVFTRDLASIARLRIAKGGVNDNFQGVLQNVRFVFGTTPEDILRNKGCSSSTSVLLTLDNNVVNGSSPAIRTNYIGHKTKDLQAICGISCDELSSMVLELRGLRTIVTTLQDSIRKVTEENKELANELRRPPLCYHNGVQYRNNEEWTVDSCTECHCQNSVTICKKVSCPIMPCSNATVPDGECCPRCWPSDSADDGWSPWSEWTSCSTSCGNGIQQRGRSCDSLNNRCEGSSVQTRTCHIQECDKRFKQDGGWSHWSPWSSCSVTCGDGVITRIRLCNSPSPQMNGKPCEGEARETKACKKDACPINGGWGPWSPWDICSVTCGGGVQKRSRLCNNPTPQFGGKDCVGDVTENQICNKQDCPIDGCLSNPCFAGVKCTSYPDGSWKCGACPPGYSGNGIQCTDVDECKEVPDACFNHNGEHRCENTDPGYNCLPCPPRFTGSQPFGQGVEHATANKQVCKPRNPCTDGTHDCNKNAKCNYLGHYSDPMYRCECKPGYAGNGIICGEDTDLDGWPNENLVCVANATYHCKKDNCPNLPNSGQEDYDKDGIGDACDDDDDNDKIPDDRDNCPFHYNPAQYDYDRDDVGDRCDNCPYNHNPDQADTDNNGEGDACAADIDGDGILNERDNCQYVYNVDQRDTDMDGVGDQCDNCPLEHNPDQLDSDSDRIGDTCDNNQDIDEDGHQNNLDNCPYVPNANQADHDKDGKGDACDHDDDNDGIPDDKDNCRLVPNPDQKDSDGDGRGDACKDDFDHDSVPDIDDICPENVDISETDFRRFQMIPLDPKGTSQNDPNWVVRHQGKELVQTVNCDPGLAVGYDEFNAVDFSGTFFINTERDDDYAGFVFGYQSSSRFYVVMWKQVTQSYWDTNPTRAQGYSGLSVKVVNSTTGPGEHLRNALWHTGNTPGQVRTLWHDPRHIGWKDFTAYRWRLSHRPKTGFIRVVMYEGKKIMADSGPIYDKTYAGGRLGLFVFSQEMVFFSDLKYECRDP
Sequence of UniProt Q08380 (Q08380 whole entry): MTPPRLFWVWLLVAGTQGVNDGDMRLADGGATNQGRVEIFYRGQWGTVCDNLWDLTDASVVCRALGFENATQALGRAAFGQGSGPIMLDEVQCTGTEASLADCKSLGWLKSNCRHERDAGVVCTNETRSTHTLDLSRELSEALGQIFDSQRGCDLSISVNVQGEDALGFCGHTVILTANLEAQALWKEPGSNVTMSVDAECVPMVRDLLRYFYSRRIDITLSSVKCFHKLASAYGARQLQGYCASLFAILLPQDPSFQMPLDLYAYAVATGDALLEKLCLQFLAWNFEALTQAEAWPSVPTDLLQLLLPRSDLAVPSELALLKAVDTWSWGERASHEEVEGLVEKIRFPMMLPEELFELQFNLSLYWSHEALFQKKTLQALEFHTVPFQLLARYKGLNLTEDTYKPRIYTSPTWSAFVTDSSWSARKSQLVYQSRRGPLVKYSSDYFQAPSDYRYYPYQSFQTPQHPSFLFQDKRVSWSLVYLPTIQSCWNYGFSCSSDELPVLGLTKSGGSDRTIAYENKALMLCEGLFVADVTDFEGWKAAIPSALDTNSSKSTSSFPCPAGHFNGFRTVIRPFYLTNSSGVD
Sequence of UniProt P28827 (P28827 whole entry): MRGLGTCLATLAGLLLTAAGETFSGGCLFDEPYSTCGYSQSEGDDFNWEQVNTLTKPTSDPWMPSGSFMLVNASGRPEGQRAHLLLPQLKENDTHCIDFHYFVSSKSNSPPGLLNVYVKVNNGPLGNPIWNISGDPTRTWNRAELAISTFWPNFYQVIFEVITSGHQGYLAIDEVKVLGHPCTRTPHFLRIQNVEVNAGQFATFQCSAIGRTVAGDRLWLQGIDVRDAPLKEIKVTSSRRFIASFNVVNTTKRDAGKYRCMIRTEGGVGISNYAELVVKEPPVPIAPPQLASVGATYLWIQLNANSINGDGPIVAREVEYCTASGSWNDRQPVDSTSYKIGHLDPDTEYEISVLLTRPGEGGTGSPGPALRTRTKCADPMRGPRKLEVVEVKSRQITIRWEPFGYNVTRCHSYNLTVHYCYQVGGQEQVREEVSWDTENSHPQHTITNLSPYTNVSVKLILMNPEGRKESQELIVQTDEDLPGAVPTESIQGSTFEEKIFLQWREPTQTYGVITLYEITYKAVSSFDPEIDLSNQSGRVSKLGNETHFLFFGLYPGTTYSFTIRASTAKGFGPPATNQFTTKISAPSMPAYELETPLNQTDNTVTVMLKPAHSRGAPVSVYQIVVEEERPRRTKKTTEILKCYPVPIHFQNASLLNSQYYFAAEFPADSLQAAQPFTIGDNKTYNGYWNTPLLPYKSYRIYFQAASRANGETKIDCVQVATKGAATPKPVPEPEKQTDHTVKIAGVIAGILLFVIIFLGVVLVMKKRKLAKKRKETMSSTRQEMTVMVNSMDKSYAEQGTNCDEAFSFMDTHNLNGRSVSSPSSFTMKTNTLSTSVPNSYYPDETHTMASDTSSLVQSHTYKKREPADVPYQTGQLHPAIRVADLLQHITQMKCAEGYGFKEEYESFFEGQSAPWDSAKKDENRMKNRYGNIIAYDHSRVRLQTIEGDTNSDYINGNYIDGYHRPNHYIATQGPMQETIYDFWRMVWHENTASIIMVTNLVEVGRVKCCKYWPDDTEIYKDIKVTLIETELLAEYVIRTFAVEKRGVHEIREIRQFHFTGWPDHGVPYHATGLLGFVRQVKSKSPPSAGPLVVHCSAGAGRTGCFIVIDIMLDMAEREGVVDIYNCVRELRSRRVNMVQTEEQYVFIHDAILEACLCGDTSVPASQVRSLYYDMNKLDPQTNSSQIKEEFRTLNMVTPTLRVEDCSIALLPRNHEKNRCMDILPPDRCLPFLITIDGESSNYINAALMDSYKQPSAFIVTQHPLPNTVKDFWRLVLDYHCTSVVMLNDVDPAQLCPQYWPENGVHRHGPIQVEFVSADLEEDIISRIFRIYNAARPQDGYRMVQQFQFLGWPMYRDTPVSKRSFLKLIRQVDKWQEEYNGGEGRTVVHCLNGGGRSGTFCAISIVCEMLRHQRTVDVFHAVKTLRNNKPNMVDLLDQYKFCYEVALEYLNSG
Sequence of UniProt P49257 (P49257 whole entry): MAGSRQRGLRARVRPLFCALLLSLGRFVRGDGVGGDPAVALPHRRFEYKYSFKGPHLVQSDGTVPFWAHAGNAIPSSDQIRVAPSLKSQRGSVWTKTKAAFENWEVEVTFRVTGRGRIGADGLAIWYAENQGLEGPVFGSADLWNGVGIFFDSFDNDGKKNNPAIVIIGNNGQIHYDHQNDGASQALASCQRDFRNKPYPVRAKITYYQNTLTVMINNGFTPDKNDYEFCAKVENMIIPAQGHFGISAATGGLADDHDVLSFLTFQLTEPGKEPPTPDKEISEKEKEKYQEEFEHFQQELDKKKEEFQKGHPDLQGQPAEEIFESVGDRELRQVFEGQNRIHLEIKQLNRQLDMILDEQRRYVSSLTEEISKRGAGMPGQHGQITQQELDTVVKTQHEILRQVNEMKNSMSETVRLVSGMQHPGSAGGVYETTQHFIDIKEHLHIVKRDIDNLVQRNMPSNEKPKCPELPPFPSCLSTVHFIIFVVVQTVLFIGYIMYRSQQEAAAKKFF
Sequence of UniProt Q14126 (Q14126 whole entry): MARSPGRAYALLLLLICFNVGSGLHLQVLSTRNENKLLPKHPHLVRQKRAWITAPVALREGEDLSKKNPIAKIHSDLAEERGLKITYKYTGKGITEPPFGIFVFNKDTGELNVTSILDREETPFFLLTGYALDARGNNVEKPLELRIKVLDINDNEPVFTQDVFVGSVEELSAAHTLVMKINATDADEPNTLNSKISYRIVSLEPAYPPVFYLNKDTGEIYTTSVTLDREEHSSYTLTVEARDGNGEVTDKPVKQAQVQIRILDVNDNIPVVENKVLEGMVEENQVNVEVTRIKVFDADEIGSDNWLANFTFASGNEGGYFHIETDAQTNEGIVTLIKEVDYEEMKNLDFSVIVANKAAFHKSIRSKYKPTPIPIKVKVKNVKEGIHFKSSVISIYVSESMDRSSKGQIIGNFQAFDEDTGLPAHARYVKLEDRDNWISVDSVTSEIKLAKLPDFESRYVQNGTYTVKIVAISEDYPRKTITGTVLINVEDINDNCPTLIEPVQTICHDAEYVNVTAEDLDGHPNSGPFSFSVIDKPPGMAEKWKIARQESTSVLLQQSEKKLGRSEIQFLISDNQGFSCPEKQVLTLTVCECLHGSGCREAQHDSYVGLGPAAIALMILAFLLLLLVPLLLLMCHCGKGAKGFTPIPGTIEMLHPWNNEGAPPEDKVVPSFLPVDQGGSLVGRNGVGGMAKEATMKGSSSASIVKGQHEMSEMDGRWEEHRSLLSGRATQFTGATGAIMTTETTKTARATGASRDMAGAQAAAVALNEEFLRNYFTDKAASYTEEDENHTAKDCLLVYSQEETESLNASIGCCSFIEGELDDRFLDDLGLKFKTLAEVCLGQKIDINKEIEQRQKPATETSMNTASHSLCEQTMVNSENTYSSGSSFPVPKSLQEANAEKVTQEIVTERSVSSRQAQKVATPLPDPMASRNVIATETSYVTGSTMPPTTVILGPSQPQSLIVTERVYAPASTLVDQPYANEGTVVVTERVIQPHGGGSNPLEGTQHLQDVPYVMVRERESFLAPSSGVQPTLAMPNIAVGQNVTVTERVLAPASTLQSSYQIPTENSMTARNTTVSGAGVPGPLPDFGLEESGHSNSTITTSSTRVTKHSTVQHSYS
Sequence of UniProt Q9BV40 (Q9BV40 whole entry): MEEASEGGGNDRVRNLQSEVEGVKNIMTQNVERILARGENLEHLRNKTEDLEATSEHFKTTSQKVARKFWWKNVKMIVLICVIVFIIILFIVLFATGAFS

Target | lysine labeling ratio R10:1
LGALS3BP (lysine site: K427) (UniProt Q08380) | 2.98 (inactive)
THBS1 (lysine site: K1103) (UniProt P07996) | 0.85 (active)
ATP1B1 (lysine site: K134) (UniProt P05026) | 6.75 (inactive)
IGF2R (lysine site: K1104) (UniProt P11717) | 3.26 (inactive)
VAMP8 (lysine site: K64) (UniProt Q9BV40) | 2.52 (inactive)
ATAD3B (lysine site: K135) (UniProt Q5T9A4) | 2.68 (inactive)
CELSR2 (lysine site: K2176) (UniProt Q9HCU4) | 4.05 (inactive)
ITGB1 (lysine site: K100) (UniProt P05556) | 10.5 (inactive)
LAMA5 (lysine site: K255) (UniProt O15230) | 2.33 (inactive)
UniProt Q8WXI7 (lysine site: K12605) | 3.8 (inactive)
SEMA3C (lysine site: K547) (UniProt Q99985) | 2.69 (inactive)
DSG2 (lysine site: K406) (UniProt Q14126) | 3.75 (inactive)
CD97 (lysine site: K422) (UniProt P48960) | 2.07 (inactive)
F13A1 (lysine site: K258) (UniProt P00488) | 1.15 (active)
LMAN1 (lysine site: K87) (UniProt P49257) | 3.85 (inactive)
PTPRM (lysine site: K234) (UniProt P28827) | 1.53 (active)
